DT40 TDP1 CPT – growth inhibition of DT40 Tdp1-/-;hTDP1 cells with camptothecin (screen for TDP1 inhibitors); Potency, µM (doses to about 46.2 µM), most hits filed as inhibitors; 12% of 420,000 active; chicken DT40 Tdp1-/-;hTDP1 cells + 20 nM CPT, ATP luminescence, 48 h; note: nearly all actives have a fitted effect of over 55% in size
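Chicken DT40 Tdp1-/- cells complemented with human TDP1, 400 cells/well, exposed to compounds plus 20 nM camptothecin for at least 48 h at 37 C; viability read as ATP content by CellTiter-Glo luminescence.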
HT1080 IDH1KD tx – toxicity to HT-1080 IDH1 knockdown cells (counter line); HT-1080 IDH1 knockdown viability, ATP luminescence, 48 h; Potency, µM (top dose mostly 46.1 µM), hits mostly cytotoxic; 2% of 360,000 active; AID 686971
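Viability of IDH1-knockdown HT-1080 fibrosarcoma cells was assessed by CellTiter-Glo after 48 h at 37 °C with titrated compound; concentration-effect curves were classified by fit quality and response size.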
HT1080NT lethal – kills 2HG-producing HT-1080-NT fibrosarcoma cells | HT-1080-NT fibrosarcoma viability, CellTiter-Glo ATP luminescence, 48 h | Potency, µM (highest dose often 46.1 µM), usual class: cytotoxic | AID 686970 | 1.6% of 360,000 active;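 note: NT is the 2HG producing partner of a matched IDH1 knockdown line; nearly all actives have a fitted effect of over 55% in size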
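Fibrosarcoma NT cells, 750 per well in 5% FBS RPMI, were exposed to compound for 48 hours. Viability: CellTiter-Glo luminescence.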
KB-3-1 tox – kills parental KB-3-1 adenocarcinoma cells; KB-3-1 viability, CellTiter-Glo ATP luminescence, 72 h; Potency, µM (titrated, usually from 46.1 µM), hits mostly cytotoxic; 1.4% of 400,000 active; AID 1347075; note: nearly all actives have a fitted effect of over 60% in size
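Using CellTiter-Glo luminescence, growth of non-resistant KB-3-1 adenocarcinoma cells is assessed 72 h after pin-tool compound addition at 37 °C. Normalized responses across the concentration series yield fitted curves.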
DT40 TDP1 no CPT – qHTS for Inhibitors of human tyrosyl-DNA phosphodiesterase 1 (TDP1): qHTS in cells in absence of CPT. DT40 Tdp1-/- hTDP1 cells, no CPT, ATP luminescence, 48 h. Potency, µM (series often up to 46.2 µM), most hits filed as inhibitors. 15% of 420,000 active; note: nearly all actives have a fitted effect of over 55% in size
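Growth kinetics read by CellTiter-Glo luminescence after ≥48 hr at 37 °C. Cells: DT40 Tdp1-/- stably carrying human TDP1, 400 per well, compound exposure in the absence of CPT (DMSO vehicle).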
KB-V1 MDR tox – kills drug-selected multidrug resistant KB-V1 cells. KB-V1 MDR cells viability, CellTiter-Glo, 72 h. Potency, µM (titrated, usually from 46.1 µM), actives largely listed as cytotoxic. 3.4% of 400,000 active; note: nearly all actives have a fitted effect of over 60% in size
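Potencies derive from concentration-effect curves fitted to normalized luminescence (CellTiter-Glo) of KB-V1 cells treated for 72 h at 37 degrees C in phenol-red-free DMEM containing 10% FBS.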
Numbers stand for hits; . = inactive; ? = inconclusive; / = no result shown; [ ] = another dose, or the depositor's remark. In the library only some 19% were active in any assay of this set; here they are far more common. Calls come from the whole dose curve; as a rule, active = well fitted curve in the direction sought with a large enough effect; inconclusive = small, poorly fitted or top-dose-only effect, or another doubt; inactive = no such curve, though single readings can be large; an effect the other way counts as inactive or inconclusive.

SMILES	DT40 TDP1 CPT	HT1080 IDH1KD tx	HT1080NT lethal	KB-3-1 tox	DT40 TDP1 no CPT	KB-V1 MDR tox
COc1ccccc1CCNC(=O)Cn1c(=O)oc2ccccc21	21µM	.	.	.	?	.
COc1ccccc1CNC(=O)c1ccc2c(c1)CCN2S(=O)(=O)c1ccccc1	?	/	/	.	8.2µM	.
COc1cccc(N2C(=O)CC(Sc3nc(C)cc(C)n3)C2=O)c1 (stereo not drawn)	.	?	.	.	.	.
O=C(NC1CCCC1)C(c1cccnc1)N(C(=O)c1csnn1)c1ccccc1Cl (stereo not drawn)	.	.	.	.	.	.
COc1nnc(-c2ccc(N3CCCCC3)c(NC(=O)c3ccc(C)cc3)c2)c2ccccc12	.	/	/	.	.	.
CC(=O)/C(=N\Nc1ccccc1Cl)Sc1cccc2cccnc12	?	?	20.6µM	.	.	?
O=C(Cc1ccc2c(c1)OCO2)NN=Cc1ccc([N+](=O)[O-])o1	?	.	.	.	12µM	23µM
Clc1ccc2nc(-c3ccccn3)c(Nc3ccc4c(c3)OCO4)n2c1	?	.	.	?	20.6µM	?
CCOc1ccc(NC(=O)c2ccccn2)cc1	.	?	?	?	13µM	20.6µM
O=C1c2cccc3c2[C@H](CCC3)CN1[C@@H]1CN2CCC1CC2	17µM	/	/	/	15µM	/
COCCn1c(SCC(=O)Nc2ccc(OC)c(S(N)(=O)=O)c2)nc2ccccc21	16µM	.	.	?	?	.
CCCS(=O)(=O)NC(=O)C1(C)CCCN(C(=O)c2nc3ccccc3s2)C1 (stereo not drawn)	.	.	.	.	.	.
C/C(=N\NC(=O)COc1ccccc1-c1ccccc1)c1ccccn1	2.59µM	?	?	?	2.59µM	4.11µM
COc1ccc(NC(=O)C2CCN(S(=O)(=O)c3ccc4[nH]c5c(c4c3)CCCCC5)CC2)cc1	?	/	/	.	?	.
O=C(NC1CCCCC1)c1cccc(COCC(F)(F)F)c1	.	.	.	.	.	.
CN(C)CCNC(=O)c1ccc(COc2ccc(Cl)cc2Cl)cc1	?	?	10µM	?	18µM	18µM
Cn1cc([N+](=O)[O-])c(C(=O)Nc2ccn(Cc3c(F)c(F)cc(F)c3F)n2)n1	.	6.3µM	7.1µM	.	.	?
CNC(=O)c1c(NC(=O)c2nc(SCc3ccc(C)cc3)ncc2Cl)sc2c1CCCC2	.	/	/	.	.	.
COc1ccc(C(CNC(=O)c2cccc(Br)c2)N2CCCC2)cc1 (stereo not drawn)	?	.	.	.	?	?
COc1cc(NC2c3ccccc3C(=O)N2Cc2ccc3c(c2)OCO3)cc(OC)c1OC (stereo not drawn)	.	.	.	.	?	.
CCOc1ccc(NC(=O)CC2C(=O)N(c3ccc(OC)cc3)C(=O)N2Cc2ccc(OC)cc2)cc1 (stereo not drawn)	?	.	.	.	?	.
COc1cc(NC(=O)c2cnc(NCc3ccccc3)nc2C)cc(OC)c1OC	?	?	?	?	?	10.3µM
CCCCNc1c(-c2ccc(-c3cccc(Cl)c3)cc2)nc2ccc(Cl)cn12	?	.	.	.	?	.
COc1cc2[nH]c(=O)n(CCCCCC(=O)NCCc3ccccc3)c(=O)c2cc1OC	.	/	/	.	.	.
Cc1cccc(Nc2ncnc(N)c2[N+](=O)[O-])n1	9.2µM	.	.	.	16µM	.
SMILES	DT40 TDP1 CPT	HT1080 IDH1KD tx	HT1080NT lethal	KB-3-1 tox	DT40 TDP1 no CPT	KB-V1 MDR tox
CCC(C)n1ncn(-c2ccc(N3CCN(c4ccc(OC)cc4)CC3)cc2)c1=O (stereo not drawn)	.	.	.	.	?	?
COc1ccc(OC)c(C(C(=O)NCc2ccco2)N(C(=O)Cn2nnc3ccccc32)C2CC2)c1 (stereo not drawn)	13µM	.	.	.	16µM	6.5µM
CCn1ccc(C(=O)N2CCN(c3ncccn3)CC2)n1	.	.	.	.	.	.
Clc1ccc(CSc2nnc(-c3c[nH]c4ccccc34)o2)cc1	?	?	?	.	?	?
COc1ccc(Cl)cc1C(=O)NNC(=O)CNC(=O)c1ccc(C)s1	.	.	.	.	.	.
C/C(=N\NC(=O)c1ccccc1)c1c(C)[nH]n(-c2ccccc2)c1=O	0.146µM	?	.	?	0.411µM	.
Cc1ccc(-c2nnn(CC(=O)N(CC(=O)NC3CCCC3)c3ccccc3F)n2)o1	.	.	.	.	.	?
COc1ccc(/C=C(\NC(=O)c2ccccc2)C(=O)OC[C@@H]2CCC[N+]3(C)CCCCC23)cc1OC (stereo partly drawn)	.	.	.	.	.	.
CC1=NN(C(=O)c2csc(C)c2C)C(O)(C(F)(F)F)C1 (stereo not drawn)	0.65µM	.	.	.	0.92µM	.
CCn1c(Oc2cccc(Br)c2)nc2c1c(=O)n(C)c(=O)n2C	.	.	.	.	.	.
N=c1ccn(Cc2cccc(F)c2)cc1	?	.	?	23.1µM	18.4µM	.
O=C(OCc1ccccc1)c1cccnc1	?	/	/	/	9.44µM	/
CCOc1ccc(CCNC(=O)CN2C(=O)c3cccnc3Oc3ccc(Cl)cc32)cc1	?	.	.	.	21µM	.
Cc1ccc(C)c(N2CCN(C(=O)CCc3nc(-c4ccccc4F)no3)CC2)c1	?	.	.	.	?	.
Cn1nccc1C(=O)Oc1cccc(/C=N/NC(=O)c2ccccc2O)c1	.	.	.	.	.	.
CCOC(=O)c1ccc(NC(=O)CCc2c(C)n(CC)c3cc(-c4ccccc4OC)nn3c2=O)cc1	.	/	/	.	.	?
Nc1nnc(Cc2ccc(Cl)c(Cl)c2)s1	.	.	.	.	?	.
COc1ccc(CCNC(=O)C2CCN(S(=O)(=O)N3CCOCC3)CC2)cc1OC	.	.	.[9.24 µM]	.	.	.
O=C(Cn1nnc(-c2ccc(F)cc2)n1)NC(=O)NC1CCCCC1	?	.	.	.	?	.
O=C(NNC(=S)Nc1ccc(Cl)cc1Cl)c1ccncc1	.	.	.	.	16µM	.
Cc1ccc(N=Nc2ccc(O)c(/C=N\NC(=O)c3ccc(N)cc3)c2)cc1C	10µM	1.6µM	4µM	.	13µM	.
CCc1nnc2c3ccccc3nc(Nc3ccc(C(C)=O)cc3)n12	?	/	/	.	7.31µM	.
CC(C)Oc1ccc(C(=O)NC(=S)Nc2ccc(CN3CCOCC3)cc2)cc1	?	.	.	.	18.4µM	?
O=C(c1ccc(Cn2cc(Cl)cn2)cc1)N1CCN(c2ccccc2)CC1	.	.	.	?	?	?
CCOc1cc(C2NC(=O)CCC2[N+](=O)[O-])cc(Br)c1OCC (stereo not drawn)	.	.	.	.	.	.
C=Cc1ccc2c(c1)N(C)C(=C)S2	16µM	.	.	?	23µM	.
CCn1c(SCC(N)=O)nc2cc(S(=O)(=O)N3CCOCC3)ccc21	.	.	.	.	.	.

Screening results from PubChem.
